The list is not random: actives were taken first. Their share in the collection is about 3.8%.
ATXN2 expr inh: reduces ATXN2 reporter expression in HEK-293 cells; Potency, µM (titrated, usually from 57 µM), most hits filed as inhibitors; 360,000 compounds, 0.72% hits; AID 1745845; HEK-293 ATXN2-luciferase reporter, luminescence, 24 h; also: nearly all actives have a fitted effect of over 55% in size
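ATXN2-luciferase reporter cells (luciferase flanked by upstream and downstream ATXN2 gene portions) were treated 24 h at 37 °C with compounds at up to 57 uM. SteadyGlo luminescence gave expression; GF-AFC fluorescence gave viability.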
HT1080 IDH1KD tx: HT-1080 IDH1 knockdown cell toxicity (counter line) | Potency, µM (series often up to 46.1 µM), most hits filed as cytotoxic | HT-1080 IDH1 knockdown viability, ATP luminescence, 48 h | 360,000 compounds, 2% hits
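HT-1080-IDH1KD cells (IDH1 knocked down), 750/well in RPMI with 5% FBS, treated with compound 48 h at 37 degrees C. Viability by CellTiter-Glo luminescence, normalised to DMSO and no-cell wells; concentration-response curves classed.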
ATXN viability: reduces viability in counter-screen for ATXN expression inhibitors; S2 cells (HEK-293 line with an ATXN2-luciferase reporter) viability, CellTiter-Fluor protease fluorescence, 24 h; Potency, µM (doses to about 56.7 µM), most hits filed as cytotoxic; 400,000 compounds, 0.49% hits; also: nearly all actives have a fitted effect of over 40% in size
TGFb inhibitor: inhibitors of TGF-b signaling. HepG2 CAGA-GFP TGF-b/SMAD3 reporter, GFP fluorescence, 18 h; TGF-beta stimulated, 500 pg/mL final. Potency, µM (series often up to 46.1 µM), usual class: inhibitors. 410,000 compounds, 1.2% hits; also: nearly all actives have a fitted effect of over 65% in size
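HEPG2 CAGA-GFP reporter cells (1000/well, DMEM with 1% FBS) received compounds, then recombinant TGF-beta at 500 pg/mL final for 18 hours at 37 degrees C. Per-cell GFP summed per well was normalised to unstimulated and stimulated DMSO controls before curve fitting.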
HT1080-NT tox: kills 2HG-producing HT-1080-NT fibrosarcoma cells; HT-1080-NT fibrosarcoma viability, CellTiter-Glo ATP luminescence, 48 h; 360,000 compounds, 1.6% hits; Potency, µM (top dose mostly 46.1 µM), usual class: cytotoxic;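 also: NT is the 2HG producing partner of a matched IDH1 knockdown line; nearly all actives have a fitted effect of over 55% in size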
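Compounds were tested in concentration-response format on HT-1080-NT cells for 48 hours at 37 degrees C. Cell viability came from CellTiter-Glo luminescence; curves were classified by r2, response magnitude and activity.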
HepG2 tox: kills HepG2 cells in TGF-b inhibitor counter-screen; HepG2 CAGA-GFP viability, ATP luminescence, 18 h; Potency, µM (top dose mostly 46.1 µM), usual class: cytotoxic; 410,000 compounds, 0.76% hits; AID 588856
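CellTiter-Glo luminescence gave cytotoxicity after 18 hours at 37 degrees C. The cells were HepG2 CAGA-GFP in 1% FBS DMEM, stimulated with 500 pg/mL TGF-beta after compound addition. %Activity was normalised to no-cell wells (complete cell-killing) and DMSO (no toxicity), and curves were fitted and classified.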
A number is an active result; 0 = inactive; ? = inconclusive; - = not tested or not shown; ! = repeats disagree; [ ] = dose if it differs, or a comment. Calls follow the shape of the dose curve; as a rule, active = well fitted curve in the direction sought with a large enough effect; inconclusive = small, poorly fitted or top-dose-only effect, or another doubt; inactive = no such curve, though single readings can be large; an effect the other way counts as inactive or inconclusive.

SMILES	ATXN2 expr inh	HT1080 IDH1KD tx	ATXN viability	TGFb inhibitor	HT1080-NT tox	HepG2 tox
O=C(CSc1n[nH]c(-c2ccccc2O)n1)N1CCCc2ccccc21	0	16µM	0	0	?	0
COc1ccccc1Cn1ccn(Cc2ccc(C)cc2)c(=O)c1=O	-	-	-	0	-	0
COc1ccccc1NC(=O)c1oc2ccccc2c1NC(=O)Cc1ccccc1	0	-	0	0	-	0
COc1ccccc1C1c2[nH]c3ccccc3c2C[C@H]2C(=O)N(C3CCN(Cc4ccccc4)CC3)CC(=O)N12 (stereo partly drawn)	0	?	?	11µM	?	0
CC(=O)N1CCN(C2=Nc3cccc4cccc2c34)CC1	0	0[9.24 µM]	0	0	0	0
Cc1ccccc1NC1=NC2(CCCC2)N=C(N)N1	0	0	0	0	0	0
CN(C)c1ccc(/C=C2\C=Cc3ccccc32)cc1[N+](=O)[O-]	-	-	-	0	-	0
CCOc1ccc(NS(=O)(=O)c2ccc3[nH]c4c(c3c2)CCCC4)cc1	?	-	?	11µM	-	11µM
CCCCC12CN3CC(C)(CN(C1)C3c1c(C)[nH]c(=O)[nH]c1=O)C2=O (stereo not drawn)	0	-	0	0	-	0
COc1ccc2nc(NC(=O)c3nc(S(=O)(=O)Cc4ccccc4)ncc3Cl)sc2c1	-	-	-	7.9µM	-	10µM
Cn1cc(S(=O)(=O)Cc2ccc(F)cc2)c2ccccc21	0	0	0	0	0	0
CCS(=O)(=O)N1CCc2cc(C(=O)Nc3cc(Cl)ccc3C)ccc21	0	-	0	0	-	0
Cc1ccc(S(=O)(=O)N2CCCCC2CCNC(=O)C(=O)NCc2ccccc2C)cc1 (stereo not drawn)	0	16µM	0	?	21µM	0
NC(=O)[C@@H]1CCCN1C(=O)CC1(c2cccc(F)c2)CC(=O)N(C2CCCC2)C1=O (stereo partly drawn)	-	-	0	-	-	-
Cc1ccc2cc(CN(CCc3ccccc3)C(=S)NCCCN(C)C)c(=O)[nH]c2c1	?	?	?	?	26µM	0
CCOc1ccc(NC(=O)c2c(Nc3ccccc3C)sc(C(=O)c3ccccc3)c2N)cc1	0	-	0	?	-	0
Cc1ccc(N=Nc2ccc(O)c3ncccc23)cc1C	0	?	?	0	?	0
O=c1oc(-c2ccccc2)cc(Cl)c1Cl	?	9.2µM	-	11µM	16µM	0
CCn1cc([N+](=O)[O-])c(C(=O)N2N=C(c3ccc4ccccc4c3)CC2c2cc(Br)ccc2O)n1 (stereo not drawn)	?	?	0	20µM	21µM	0
COC(=O)CN(c1cc(Cl)ccc1OC)S(=O)(=O)c1ccc(C)cc1	0	16.4µM	0	0	18.4µM	0
O=C([C@@H]1C[C@@H](Sc2nc3ccccc3[nH]2)CN1Cc1c(F)cccc1F)N1CCOCC1	-	-	0	-	-	-
CN1CCN(C2(CNC(=O)c3ccc([N+](=O)[O-])cc3)CCCCC2)CC1	-	-	-	0	-	0
O=C(N/N=C/c1ccc(Br)cc1)c1ccc(NC(=O)c2ccccc2)cc1	-	0	0	0	0	0
Cc1nn(CCc2nn[nH]n2)c2nc(-c3ccc(C4CCCCC4)cc3)cc(C(F)(F)F)c12	0	?	0	?	23µM	0
NS(=O)(=O)c1ccc(N=Nc2c(=O)[nH]n3c(=O)c4c([nH]c23)CCCC4)cc1	0	0	9.5µM	0	0	0
SMILES	ATXN2 expr inh	HT1080 IDH1KD tx	ATXN viability	TGFb inhibitor	HT1080-NT tox	HepG2 tox
COCc1c(C(=O)N2CCN(C3CCCC3)CC2)cnn1-c1nccc(-c2cc(C)sc2C)n1	-	-	0	-	-	-
CCCCc1ccc(N/C(N)=N/c2nc(C)cc(C)n2)cc1	?	21µM	0	?	33µM	16µM
COc1ccc(C(C)(O)c2nc(-c3cccc(C(C)C)c3)cs2)cc1 (stereo not drawn)	?	?	0	?	?	20µM
CCCC[n+]1c(/C=C/c2c(OC)cc(OC)cc2OC)ccc2ccccc21	-	-	-	0	-	0
CCCCS(=O)(=O)N[C@@H](Cc1ccc(OCCCCC2CCNCC2)cc1)C(=O)O	0	-	0	-	-	-
CN(C)C(CNC(C(=O)Nc1ccc([N+](=O)[O-])cc1Br)c1ccccc1)c1ccccc1 (stereo not drawn)	0	23µM	0	0	23µM	0
O=[N+]([O-])c1ccc(-[n+]2ccc3ccccc3c2)c([N+](=O)[O-])c1	?	?	11.2µM	5.01µM	?	12.6µM
C1Cc2[nH]nc(-c3nn[nH]n3)c2C1	0	-	-	-	-	-
Cc1ccc2nc(-c3cc(-c4ccccc4)no3)cn2c1	3.5µM	0	0	0	0	0
O=C(CC(=O)c1cc(Cl)ccc1O)c1ccccc1	?	?	0	?	?	11µM
C1=Cc2ccccc2/C1=C\c1ccc2c(c1)OCO2	-	-	-	0	-	0
CS(=O)(=O)Nc1cccc(NC(=O)C2Cc3c(-c4ccco4)ccnc3O2)c1 (stereo not drawn)	0	?	0	0	18µM	0
Cc1ccc(-c2nc(CCNC(=O)c3ccco3)cs2)cc1	0	0	0	0	0	0
CCC1CSC(Nc2ccc(C(=O)/C=C/c3ccc(Oc4ccccc4)cc3)cc2)=N1 (stereo not drawn)	?	0	?	?	0	0
COc1cc2c(NC3CCN(C)CC3)nc(N3CCCN(C)CC3)nc2cc1OCCCC(C)C	-	-	-	2.8µM	-	3.5µM
Cc1cc2c(c(C)c1Br)C(c1ccc3c(c1)OCO3)CC(=O)O2 (stereo not drawn)	0	0	0	20µM	0	0
CC(C)(C)NC(=O)Cn1cc(S(=O)(=O)Cc2ccccc2Cl)c2ccccc21	-	-	-	0	-	0
CSc1ccccc1C(=O)NCC1Cc2cccc(-c3ncccc3C)c2O1 (stereo not drawn)	-	-	0	-	-	-
COC(=O)C1CCN(Cc2ccc3c(c2)CN(C(=O)c2cc4ccccc4n2C)CCO3)CC1	-	-	0	-	-	-

Screens deposited in PubChem BioAssay by National Center for Advancing Translational Sciences (NCATS).
